In publication PMC7819943, “Rice protein-binding microarrays: a tool to detect cis-acting elements near promoter regions in rice”:
Over roughly 39,000 sequences, “fluorescence intensity (a.u.)” has its median near 4,300; the highest 2% begin near 39,000. The entries come from a sample that favours the highest values as a whole.

Each sequence was assayed against T1, OsSMF1 (Oryza sativa, UniProt Q6ZLB0 1-436) (assay: protein-binding microarray (RPBM); PBS, 2% BSA, 51.3 ng/ul salmon testes DNA, 50 uM zinc acetate, 200 nM TF, 25 C, 1 h; high values mean tight binding). Conditions: protein: recombinant; tags: N-terminal polyhistidine and DsRed monomer fusion (pET32a); chain copies: 2; label: CyDye5-dUTP incorporated in the synthesized complementary strand; 3' TTTTT single-stranded linker to array surface; dsDNA, one strand shown.
T1 sequence: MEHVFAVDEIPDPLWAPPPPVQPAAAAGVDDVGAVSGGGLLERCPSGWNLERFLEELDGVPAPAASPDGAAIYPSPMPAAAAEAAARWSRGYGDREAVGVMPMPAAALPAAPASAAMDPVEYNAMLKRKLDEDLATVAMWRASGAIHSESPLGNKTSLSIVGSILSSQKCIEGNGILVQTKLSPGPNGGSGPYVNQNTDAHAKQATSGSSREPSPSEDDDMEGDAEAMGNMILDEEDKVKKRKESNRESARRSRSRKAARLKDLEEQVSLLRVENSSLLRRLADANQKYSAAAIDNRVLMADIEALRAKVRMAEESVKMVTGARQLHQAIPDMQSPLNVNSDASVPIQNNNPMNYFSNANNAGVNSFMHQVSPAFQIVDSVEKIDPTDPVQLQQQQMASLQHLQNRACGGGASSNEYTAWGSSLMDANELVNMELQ
Method in brief: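 Transcription factors, each fused N-terminally to a polyhistidine tag and DsRed, were expressed in E. coli BL21-CodonPlus and purified on Ni–NTA. A custom Agilent array was made double-stranded by primer extension with Cy5-dUTP and blocked with 2% BSA. It was incubated with 200 nM protein in PBS, 2% BSA, salmon testes DNA and 50 µM zinc acetate at 25 °C for 1 h, then washed. The binding signal is per-feature fluorescence intensity (arbitrary units) read on an Axon 4000B scanner.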
For “CTGGGCAAAATCTCTCCCATACATACACTACAGCGGCGAACGGAGTCACCTAGTGCAG”, the binding signal was 3290 fluorescence intensity (a.u.). In the case of “GGGCGTTGCGGCCGTCACACGTGGTATGGGAGGGCGCCGCCGGAGTCACCTAGTGCAG”, the binding signal is reported as 5820 fluorescence intensity (a.u.). “TAGTAGTACTATGTAACCGGTACAGTCACCAAAACAGGGTCGGAGTCACCTAGTGCAG” was tested, and the binding signal was 5260 fluorescence intensity (a.u.). In the case of “CAGTTGACAAATGACAACCGGCACGTTTGCAACATGCAAGCGGAGTCACCTAGTGCAG”, the binding signal is reported as 3220 fluorescence intensity (a.u.). With “CAGTTCTTAAACTTGTAAAGTTGTGTCATATACCACATTACGGAGTCACCTAGTGCAG” the binding signal was 39600 fluorescence intensity (a.u.). “TTTGCCTACTCATCACCACATGTATAAAGTGTAAACTTTACGGAGTCACCTAGTGCAG” was tested, and the binding signal was 5240 fluorescence intensity (a.u.). “GTTTATACCTATAAAGTTTCTATATTAAAAGTTTACGTGTCGGAGTCACCTAGTGCAG” was tested, and the binding signal was 3490 fluorescence intensity (a.u.). With “CCAAAATTAGCTTCGGTCGGTACAAACACCAGAATTCAGCCGGAGTCACCTAGTGCAG” the binding signal was 3220 fluorescence intensity (a.u.). “CGGAATGTCTCCGCGGAAGATGCCCAAGGAATCGCCTGGCCGGAGTCACCTAGTGCAG” was tested, and the binding signal was 39500 fluorescence intensity (a.u.). For “CACCGCCCCATCGATCTCCGCCCGGCCGCCACCAATCTCGCGGAGTCACCTAGTGCAG”, the binding signal was 3310 fluorescence intensity (a.u.). “GTCTCCGATGCCCCGATGCCGCCGCGTCGCTGGCCTGATTCGGAGTCACCTAGTGCAG” was tested, and the binding signal was 3390 fluorescence intensity (a.u.). For “ATTAATAGCAGTGACGTCTTGCACATACTGTATGAGTCATCGGAGTCACCTAGTGCAG”, the binding signal was 11000 fluorescence intensity (a.u.). “TTATCTCCTCATCCATTTTCATCCTCGTCTACATTCACTGCGGAGTCACCTAGTGCAG” was tested, and the binding signal was 24600 fluorescence intensity (a.u.). In the case of “AATGTAATAAATTGTAGATGTCATTGCTATGCATGCATGACGGAGTCACCTAGTGCAG”, the binding signal is reported as 3920 fluorescence intensity (a.u.). In the case of “CATGGATAGGATAATCGTAACAATTATCTAGACAGTGATGCGGAGTCACCTAGTGCAG”, the binding signal is reported as 3140 fluorescence intensity (a.u.). “ATAATATAAAACGGATGGATCACATGCTATGAACCTATGACGGAGTCACCTAGTGCAG” was tested, and the binding signal was 51200 fluorescence intensity (a.u.). “TCTTTGGTGATGGATAATAACCCGATATAAACAATATAGACGGAGTCACCTAGTGCAG” was tested, and the binding signal was 65000 fluorescence intensity (a.u.). With “ATTGGACGATAAAATATTGGACGGTGATTCACCTTTTAGACGGAGTCACCTAGTGCAG” the binding signal was 3170 fluorescence intensity (a.u.). With “GAACATATCACATGCTCATATCAAAATTTATAATATTAAACGGAGTCACCTAGTGCAG” the binding signal was 35200 fluorescence intensity (a.u.). With “ATTATGAGCCATGATTCTCTCATCATGCAATGTCCCAGCACGGAGTCACCTAGTGCAG” the binding signal was 22100 fluorescence intensity (a.u.). For “TATATATGCACCGAGACACATATGAATCATCACACGTCTTCGGAGTCACCTAGTGCAG”, the binding signal was 3550 fluorescence intensity (a.u.). “CGCCGCCTCACCAGCGCCACCTCCACCTCCACCTACGTCTCGGAGTCACCTAGTGCAG” was tested, and the binding signal was 3270 fluorescence intensity (a.u.). In the case of “TTGCAGCAGAATACTTACCACGACAGAATTTGAGGATCTACGGAGTCACCTAGTGCAG”, the binding signal is reported as 29500 fluorescence intensity (a.u.). In the case of “AGATCGACCAATGATACACACACAGCATATGAATCCTTTCCGGAGTCACCTAGTGCAG”, the binding signal is reported as 41400 fluorescence intensity (a.u.). “CCAGCATCTGACACATCCTTTCCTAGCTGATCGACTCCATCGGAGTCACCTAGTGCAG” was tested, and the binding signal was 3420 fluorescence intensity (a.u.). “GCATAAATGATGTGTTTCTGAATCCAATTACACACATGATCGGAGTCACCTAGTGCAG” was tested, and the binding signal was 5020 fluorescence intensity (a.u.). With “AATACCGACGTGTCTAGACCTCAGCGACACACTGGAGCGTCGGAGTCACCTAGTGCAG” the binding signal was 5000 fluorescence intensity (a.u.). With “GTGTTCGACGAAATGCCAACAAGGAACGTGGTGGCGTGGACGGAGTCACCTAGTGCAG” the binding signal was 3500 fluorescence intensity (a.u.). In the case of “GCGCCGCCGGCGCCGCGGCGCGGCCGATGACCACGCCGGACGGAGTCACCTAGTGCAG”, the binding signal is reported as 3490 fluorescence intensity (a.u.). For “ACGGACGGGCGTCGGCGCGGGCGATGACGGACTGACGACGCGGAGTCACCTAGTGCAG”, the binding signal was 3490 fluorescence intensity (a.u.). For “GAACGATGACGGCGCGATGGCCGCCGCCGTGGCGCGGACGCGGAGTCACCTAGTGCAG”, the binding signal was 3210 fluorescence intensity (a.u.). For “TATCATACAAATGACGACACCACACAAACGGCGGCCCAAGCGGAGTCACCTAGTGCAG”, the binding signal was 4320 fluorescence intensity (a.u.). In the case of “CAAGGCGGCCCAACCATCTTCGAAATGCGGCCCATGACGACGGAGTCACCTAGTGCAG”, the binding signal is reported as 39100 fluorescence intensity (a.u.). “TCCCCTTCTTCACCGATGCGGCGATGCGCGCGCCTTCTTCCGGAGTCACCTAGTGCAG” was tested, and the binding signal was 27500 fluorescence intensity (a.u.). For “CCCACGGCGCAACGATGACGATGACGATGCCCTTCCGGCGCGGAGTCACCTAGTGCAG”, the binding signal was 46900 fluorescence intensity (a.u.). In the case of “CGCGCGCGCCGCCGCCGGTCGGTAACGACGGCGACGATGACGGAGTCACCTAGTGCAG”, the binding signal is reported as 65500 fluorescence intensity (a.u.). For “CCATCCACCATTCACTTTCCCACCTACCTCCACTATTTATCGGAGTCACCTAGTGCAG”, the binding signal was 3430 fluorescence intensity (a.u.). “AATAATGGGCTGAAAATATGTGACGCGAGGCGAGGGTCCCCGGAGTCACCTAGTGCAG” was tested, and the binding signal was 3260 fluorescence intensity (a.u.). With “CGCCAACACGACGCTGTGCCGTGGCGCGCCGACAATCATCCGGAGTCACCTAGTGCAG” the binding signal was 3600 fluorescence intensity (a.u.). “ACATGCCGCTAGGAAATATCCCATCCGGTGCCTGTCTAGACGGAGTCACCTAGTGCAG” was tested, and the binding signal was 3150 fluorescence intensity (a.u.). “TTGCCGGTACTTTGGTACGTCATCCGTGTATAAGTCGGTTCGGAGTCACCTAGTGCAG” was tested, and the binding signal was 5840 fluorescence intensity (a.u.). For “CTTGTGGCCGGCGCAGCCGCCGCACCCCTCCGACGTGTTCCGGAGTCACCTAGTGCAG”, the binding signal was 5380 fluorescence intensity (a.u.).
